From the supplement of paper PMC8975748
Structures can show the parent of a compound that is named as a salt.

What follows are compounds tested on Saccharomyces cerevisiae BY4741 SeMeCo community (assay: z-score of subpopulation abundance vs DMSO median, subpopulation auxotrophic for HU; higher = larger share of this subpopulation than in DMSO controls). Details: 10 µM; 24 h; SM minimal medium; subpopulation (auxotrophy): HU.
Experimental: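 Fluorescent four-plasmid SeMeCo (self-establishing metabolically cooperating S. cerevisiae BY4741 community; plasmids pH-mRuby2, pL-mWasabi, pU-eCFP, pM-TagRFP657) was grown 24 h in minimal SM medium with each Selleck FDA-approved drug at 10 µM in 384-well plates. Cells were fixed and imaged by high-content confocal microscopy. For each auxotrophic subpopulation (and the prototroph), a z-score gives the deviation from the DMSO vehicle-control population median.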

Compared with `Oc1ccc(Cl)c2cccnc12` [Cloxiquine], `Cc1nccn1CC1CCc2c(c3ccccc3n2C)C1=O` (stereo not given) [Ondansetron Hydrochloride Dihydrate] is lower in “z-score of subpopulation abundance” value: 11.8 for the first, 0.2 for the second.

First: CO/N=C(\C(=O)N[C@@H]1C(=O)N2C(C(=O)OC(C)OC(C)=O)=C(COC(N)=O)CS[C@H]12)c1ccco1 (stereo not given in full) [Cefuroxime axetil]
Second: CC(=O)OCC1=C(C(=O)O)N2C(=O)[C@@H](NC(=O)Cc3cccs3)[C@H]2SC1 [Cephalothin]
The “z-score of subpopulation abundance” value of the first is higher: 0.15 for the first, -0.81 for the second.

Going from `C=CCCCCCCCCC(=O)[O-].C=CCCCCCCCCC(=O)[O-].[Zn+2]` [Zinc Undecylenate] to `CCCCCCCCCCCCCCCCOP(=O)([O-])OCC[N+](C)(C)C` [Miltefosine], the “z-score of subpopulation abundance” value falls from 2.38 to 1.54.

First: COc1cc([C@@H]2c3cc4c(cc3[C@@H](O[C@@H]3O[C@@H]5CO[C@@H](C)O[C@H]5[C@H](O)[C@H]3O)[C@H]3COC(=O)[C@H]23)OCO4)cc(OC)c1O [Etoposide]
Second: CC[C@H]1OC(=O)[C@H](C)[C@@H](O[C@H]2C[C@@](C)(OC)[C@@H](O)[C@H](C)O2)[C@H](C)[C@@H](O[C@@H]2O[C@H](C)C[C@H](N(C)C)[C@H]2O)[C@](C)(O)C[C@@H](C)C(=O)[C@H](C)[C@@H](O)[C@]1(C)O [Erythromycin]
The “z-score of subpopulation abundance” value of the first is higher: 0.37 for the first, -0.18 for the second.

Going from `CO[C@H]1C[C@@H]2CC[C@@H](C)[C@@](O)(O2)C(=O)C(=O)N2CCCC[C@H]2C(=O)O[C@H]([C@H](C)C[C@@H]2CC[C@@H](OP(C)(C)=O)[C@H](OC)C2)CC(=O)[C@H](C)/C=C(\C)[C@@H](O)[C@@H](OC)C(=O)[C@H](C)C[C@H](C)/C=C/C=C/C=C/1C` [Ridaforolimus (Deforolimus, MK-8669)] to `Cc1onc(-c2ccccc2Cl)c1C(=O)N[C@@H]1C(=O)N2[C@@H]1SC(C)(C)[C@@H]2C(=O)O` [Cloxacillin Sodium], the “z-score of subpopulation abundance” value falls from 25.9 to 0.86.

Compared with `NC(=NCCCCCCN=C(N)N=C(N)Nc1ccc(Cl)cc1)N=C(N)Nc1ccc(Cl)cc1` [Chlorhexidine?2HCl], `Clc1ccc(COC(Cn2ccnc2)c2ccc(Cl)cc2Cl)cc1` (stereo not given) [Econazole nitrate] is higher in “z-score of subpopulation abundance” value: 0.25 for the first, 12.4 for the second.

First: CCS(=O)(=O)CCn1c([N+](=O)[O-])cnc1C [Tinidazole]
Second: Cc1ncc([N+](=O)[O-])n1CCO [Metronidazole]
The “z-score of subpopulation abundance” value of the first is lower: -0.4 for the first, -0.14 for the second.

First: OC(CCN1CCCCC1)(c1ccccc1)C1CCCCC1 (stereo not given) [Trihexyphenidyl hydrochloride]
Second: CCCCOc1ccc(C(=O)CCN2CCCCC2)cc1 [Dyclonine HCl]
The “z-score of subpopulation abundance” value of the first is lower: -0.18 for the first, 0.17 for the second.

First: CC[C@@]1(O)C(=O)OCc2c1cc1n(c2=O)Cc2cc3cc(O)ccc3nc2-1 [(S)-10-Hydroxycamptothecin]
Second: CN(C)CCC[C@@]1(c2ccc(F)cc2)OCc2cc(C#N)ccc21 [Escitalopram Oxalate]
The “z-score of subpopulation abundance” value of the first is lower: -1.09 for the first, -0.95 for the second.

First: CCC(=O)NS(=O)(=O)c1ccc(-c2c(-c3ccccc3)noc2C)cc1 [Parecoxib]
Second: CC(C)c1c(C(=O)Nc2ccccc2)c(-c2ccccc2)c(-c2ccc(F)cc2)n1CC[C@@H](O)C[C@@H](O)CC(=O)O [Atorvastatin]
The “z-score of subpopulation abundance” value of the first is lower: -0.34 for the first, 2.62 for the second.

Going from `C[C@@H]1CN(c2c(F)c(N)c3c(=O)c(C(=O)O)cn(C4CC4)c3c2F)C[C@H](C)N1` [Sparfloxacin] to `CN(C)c1ccc(O)c2c1C[C@H]1C[C@H]3[C@H](N(C)C)C(=O)C(C(N)=O)=C(O)[C@@]3(O)C(=O)C1=C2O` [Minocycline HCl], the “z-score of subpopulation abundance” value falls from -0.11 to -0.3.

First: CC(C)[N+](C)(CCOC(=O)C1c2ccccc2Oc2ccccc21)C(C)C [Propantheline bromide]
Second: CC(C)COCC(CN(Cc1ccccc1)c1ccccc1)N1CCCC1 (stereo not given) [Bepridil hydrochloride]
The “z-score of subpopulation abundance” value of the first is lower: -0.76 for the first, 0.45 for the second.

Compared with `CC[C@@H](CO)NCCN[C@@H](CC)CO` [Ethambutol 2HCl], `CCOc1cc(NC(C)=O)ccc1C(=O)OC` [Ethopabate] is lower in “z-score of subpopulation abundance” value: 0.27 for the first, -0.22 for the second.

Compared with `CCC[S+]([O-])c1ccc2[nH]c(NC(=O)OC)nc2c1` (stereo not given) [Albendazole Oxide], `O=C(O)CCC(=O)Nc1ccc(S(=O)(=O)Nc2nccs2)cc1` [Succinylsulfathiazole] is lower in “z-score of subpopulation abundance” value: -0.21 for the first, -0.31 for the second.

Going from `CO/N=C(\C(=O)N[C@@H]1C(=O)N2C(C(=O)O)=C(Cn3ccc(=N)n3CCO)CS[C@H]12)c1csc(N)n1` [Cefoselis Sulfate] to `CO/N=C(\C(=O)N[C@@H]1C(=O)N2C(C(=O)O)=CCS[C@H]12)c1csc(N)n1` [Ceftizoxime], the “z-score of subpopulation abundance” value falls from -0.72 to -0.76.

First: CC(C)COc1ccc(CNC(=O)N(Cc2ccc(F)cc2)C2CCN(C)CC2)cc1 [Pimavanserin]
Second: CC(=O)N1CCN(c2ccc(OCC3COC(Cn4ccnc4)(c4ccc(Cl)cc4Cl)O3)cc2)CC1 (stereo not given) [Ketoconazole]
The “z-score of subpopulation abundance” value of the first is higher: 1.4 for the first, -0.29 for the second.

First: CCN(CC)CCOc1ccc(C(=C(Cl)c2ccccc2)c2ccccc2)cc1 [Clomifene citrate]
Second: CNCCC(Oc1ccc(C(F)(F)F)cc1)c1ccccc1 (stereo not given) [Fluoxetine HCl]
The “z-score of subpopulation abundance” value of the first is higher: 1.86 for the first, -0.26 for the second.

Going from `CO/N=C(\C(=O)N[C@@H]1C(=O)N2C(C(=O)[O-])=C(C[n+]3cccc4c3CCC4)CS[C@H]12)c1csc(N)n1` [Cefpirome sulfate] to `CN1[C@@H]2CC[C@H]1C[C@@H](OC(=O)c1c[nH]c3ccccc13)C2` [Tropisetron HCl], the “z-score of subpopulation abundance” value rises from -0.75 to -0.68.

Compared with `C#C[C@]1(O)CC[C@H]2[C@@H]3CCC4=CCCC[C@@H]4[C@H]3C(=C)C[C@@]21CC` [Desogestrel], `CCc1cc(C(N)=S)ccn1` [Ethionamide] is higher in “z-score of subpopulation abundance” value: -0.11 for the first, 0.19 for the second.

First: NC[C@@H]1O[C@H](O[C@H]2[C@@H](O)[C@H](O[C@@H]3[C@@H](O)[C@H](N)C[C@H](N)[C@H]3O[C@H]3O[C@H](CO)[C@@H](O)[C@H](O)[C@H]3N)O[C@@H]2CO)[C@H](N)[C@@H](O)[C@@H]1O [Paromomycin Sulfate]
Second: O=C1OCCN1/N=C/c1ccc([N+](=O)[O-])o1 [Furazolidone]
The “z-score of subpopulation abundance” value of the first is higher: -0.92 for the first, -5.84 for the second.
